Measurements reported in PubChem BioAssay (NCI).
About 83,000 compounds went through this panel and 20% of them were active in at least one assay; those are over-represented in the sample as a whole.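 In brief: 96-well plates, 48 h treatment, single concentration, percent growth endpoint.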 The source made the active and inactive calls. How the source made its calls: active means growth percent below 10; inactive means the rest.

Legend:
Experiment in all cases: NCI-60 one-dose screen, 48 h (100 = growth as untreated, 0 = no growth, -100 = all killed)
Conditions in all cases: 10 µM unless noted
NCI-H23 lung = system: NCI-H23 lung
NCI-H226 lung = system: NCI-H226 lung
NCI-H322M lung = system: NCI-H322M lung
HOP-62 NSCLC = system: HOP-62 NSCLC
NCI-H460 lung = system: NCI-H460 lung
HOP-92 NSCLC = system: HOP-92 NSCLC
NCI-H522 lung = system: NCI-H522 lung
A549/ATCC NSCLC = system: A549/ATCC NSCLC
786-0 renal = system: 786-0 renal
COLO 205 colon = system: COLO 205 colon
DU-145 prostate = system: DU-145 prostate
K-562 leukemia = system: K-562 leukemia
MALME-3M melanoma = system: MALME-3M melanoma
MDA-MB-231 breast = system: MDA-MB-231 breast
RXF 393 renal = system: RXF 393 renal
SF-268 CNS = system: SF-268 CNS
SF-295 CNS = system: SF-295 CNS
SF-539 CNS = system: SF-539 CNS
UACC-257 melanoma = system: UACC-257 melanoma
M14 melanoma = system: M14 melanoma

Measured: growth

O=S(=O)(Nc1cccc(-n2cnc3cc(-c4ccc(O)cc4)ccc32)c1)C1CC1
active: K-562 leukemia 8.55% | RXF 393 renal 4.76% | SF-539 CNS -11.6%
inactive: NCI-H23 lung 38.5% | NCI-H226 lung 19.3% | NCI-H322M lung 55.3% | HOP-62 NSCLC 44.1% | NCI-H460 lung 15.8% | HOP-92 NSCLC 87.9% | NCI-H522 lung 14.4% | A549/ATCC NSCLC 37.7% | 786-0 renal 40.1% | COLO 205 colon 25.8% | DU-145 prostate 27.5% | MALME-3M melanoma 46.1% | MDA-MB-231 breast 42.4% | SF-268 CNS 31.9% | SF-295 CNS 11.9% | UACC-257 melanoma 68.4% | M14 melanoma 29.7%

Cc1ccc(Cc2cnc(NC(=O)c3ccc(/C=C4\SC(=S)N(C)C4=O)cc3)s2)cc1
active: NCI-H522 lung -22.8% | SF-295 CNS 8.52%
inactive: NCI-H23 lung 41.3% | NCI-H226 lung 52.5% | NCI-H322M lung 35.9% | HOP-62 NSCLC 46.4% | NCI-H460 lung 39.6% | HOP-92 NSCLC 48.4% | A549/ATCC NSCLC 43.2% | 786-0 renal 37.8% | COLO 205 colon 24.4% | DU-145 prostate 26.1% | K-562 leukemia 23.3% | MALME-3M melanoma 25.2% | MDA-MB-231 breast 41.4% | RXF 393 renal 29.4% | SF-268 CNS 38.6% | SF-539 CNS 12.7% | UACC-257 melanoma 30.4% | M14 melanoma 20.5%

COc1ccc2oc3c4[nH]c5ccccc5c4c4c(c3c2c1)C(=O)N(C(=O)OC(C)(C)C)C4=O
active: NCI-H23 lung -19.9% | NCI-H226 lung -1.92% | NCI-H322M lung 3.12% | HOP-62 NSCLC -18% | NCI-H460 lung 4.57% | HOP-92 NSCLC -14.6% | NCI-H522 lung -30.7% | A549/ATCC NSCLC 0.48% | COLO 205 colon -40.9% | DU-145 prostate 6.06% | K-562 leukemia 3.78% | MALME-3M melanoma -24.9% | MDA-MB-231 breast 8.48% | RXF 393 renal -0.96% | SF-268 CNS 4.9% | SF-295 CNS -26.7% | SF-539 CNS -24.8% | UACC-257 melanoma -52.9% | M14 melanoma -44.6%
inactive: 786-0 renal 11.6%

CC(=O)OC[C@@]1(C)C2CC[C@]3(C)C(CC=C4C5CC(C)(C)CC[C@]5(C(=O)Nc5ccc(F)cc5)CC[C@]43C)[C@@]2(C)C[C@@H](OC(C)=O)[C@@H]1OC(C)=O (stereo not given in full)
inactive: NCI-H23 lung 45.6% | NCI-H226 lung 47.7% | NCI-H322M lung 60.3% | HOP-62 NSCLC 41.3% | NCI-H460 lung 11.5% | HOP-92 NSCLC 54.2% | NCI-H522 lung 49.5% | A549/ATCC NSCLC 40.6% | 786-0 renal 59% | COLO 205 colon 43.1% | DU-145 prostate 47.4% | K-562 leukemia 22.4% | MALME-3M melanoma 58.2% | MDA-MB-231 breast 65.5% | RXF 393 renal 87.4% | SF-268 CNS 57.4% | SF-295 CNS 23.4% | SF-539 CNS 40.2% | UACC-257 melanoma 26.8% | M14 melanoma 48.1%

C=C1CC[C@@H]2[C@]3(C)COC(c4ccco4)O[C@@H]3CC[C@@]2(C)[C@@H]1C/C=C1/C(=O)OCC1OC(C)=O (stereo not given in full)
inactive: NCI-H23 lung 61.6% | NCI-H322M lung 79.5% | HOP-62 NSCLC 66.5% | NCI-H460 lung 37.6% | HOP-92 NSCLC 37.9% | A549/ATCC NSCLC 38.7% | COLO 205 colon 48.6% | DU-145 prostate 48.8% | MDA-MB-231 breast 48.8% | RXF 393 renal 27.5% | SF-268 CNS 67.8% | SF-295 CNS 59.5% | UACC-257 melanoma 58.7% | M14 melanoma 19%
active: NCI-H226 lung 0.912% | NCI-H522 lung -29.9% | 786-0 renal 3.41% | K-562 leukemia 3.97% | MALME-3M melanoma -60.3% | SF-539 CNS -47.3%

Cc1ccccc1[C@H]1C(C(=O)c2ccc(Cl)cc2)C2(N[C@@H]1c1ccccc1)C(=O)Nc1ccc(Cl)cc12 (stereo not given in full)
inactive: NCI-H322M lung 22.1% | SF-268 CNS 29.3%
active: NCI-H23 lung -56.2% | NCI-H226 lung -60.2% | HOP-62 NSCLC -63.7% | NCI-H460 lung 1.55% | HOP-92 NSCLC -44.4% | NCI-H522 lung -48.6% | A549/ATCC NSCLC -29.2% | 786-0 renal -39.3% | COLO 205 colon -75.7% | DU-145 prostate 5.12% | K-562 leukemia -2.2% | MALME-3M melanoma -33.3% | MDA-MB-231 breast -72.2% | RXF 393 renal -67.7% | SF-295 CNS -22.5% | SF-539 CNS -58.1% | UACC-257 melanoma 4.82% | M14 melanoma -78.4%

O=C(COc1ccc(NC(=O)Nc2ccc(Cl)c(Cl)c2)cc1)N=Nc1c(O)[nH]c2ccccc12
active: NCI-H23 lung -43.7% | NCI-H226 lung -34.7% | HOP-62 NSCLC -53.1% | NCI-H460 lung -63.4% | HOP-92 NSCLC -41% | NCI-H522 lung -42.8% | A549/ATCC NSCLC -36.3% | 786-0 renal -71.9% | COLO 205 colon -41.7% | DU-145 prostate -42.7% | K-562 leukemia 5.06% | MALME-3M melanoma -79.3% | MDA-MB-231 breast -66.8% | RXF 393 renal -52.7% | SF-268 CNS -5.94% | SF-295 CNS -48.9% | SF-539 CNS -86.3% | UACC-257 melanoma -44.5% | M14 melanoma -76.5%
inactive: NCI-H322M lung 28%
